The source of these data is PubChem BioAssay (NCATS).

SMILES strings stand for the structures. Unmarked numbers belong to inactive results. Inconclusive results are not listed. Activity calls are given as the source filed them. Calls come from the whole dose curve; as a rule, active = well fitted curve in the direction sought with a large enough effect; inconclusive = small, poorly fitted or top-dose-only effect, or another doubt; inactive = no such curve, though single readings can be large; an effect the other way counts as inactive or inconclusive.

One assay is described as follows: Cellular Toxicity (caspase-3) SK-N-SH (AID 661).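 For caspase-3 activation: 0% = DMSO basal and 100% = 10 µM staurosporine.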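 Note: cells exposed to compound for 16 hours.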 Note: potency is the fitted concentration of half-maximal effect. To be noted: SK-N-SH caspase-3 activation, qHTS; caspase-3 activation: at 91.7 µM (top of the series), DMSO as zero, staurosporine as full. In outline:
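Luminescent Caspase-Glo 3/7 read-out after 16 hr compound exposure of SK-N-SH neuroblastoma cells at 37 °C. Signal increase normalized to DMSO (basal) and 10 uM staurosporine (100%); AC50 from Hill equation fits of qHTS concentration-response data.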
Turning to `c1cc(OCC2CO2)cc(OCC2CO2)c1` (configuration not stated), the Potency was 12.6 µM (active).
In the case of `Cc1cc(Nc2ccc(O)cc2)ccc1N`, the caspase-3 activation is 12.7%.
For the compound `CN(C)c1ccc(C2(c3ccc(N(C)C)cc3)OC(=O)c3cc(N(C)C)ccc32)cc1`, the caspase-3 activation was -0.0609%.
Regarding `CO[C@H]1/C=C/O[C@@]2(C)Oc3c(C)c(O)c4c(O)c(c5c(c4c3C2=O)NC2(CCN(CC(C)C)CC2)N=5)=NC(=O)/C(C)=C\C=C\[C@H](C)[C@H](O)[C@@H](C)[C@@H](O)[C@@H](C)[C@H](OC(C)=O)[C@@H]1C`, the caspase-3 activation was 5.74%.
As for `O=C(OCC(COC(=O)c1ccccc1)(COC(=O)c1ccccc1)COC(=O)c1ccccc1)c1ccccc1`, the caspase-3 activation is -0.121%.
With `CC(=O)Nc1ccc(C(=O)CCl)cc1`, the caspase-3 activation is -5.98%.
The same measure, in the same setting: the same measure for `Nc1ccc2cc3ccccc3cc2c1`: -1.26%.
`c1ccc2c(c1)-c1cccc3c1c-2cc1ccccc13`: the caspase-3 activation is 2.25%.
As to `O=C=Nc1ccc(Cc2ccc(N=C=O)cc2)cc1`, the caspase-3 activation was 0.0206%.
As to `O=[N+]([O-])c1cc([N+](=O)[O-])c2ccc(S(=O)(=O)O)cc2c1O`, the caspase-3 activation was -1.51%.
Consider `CCC(C)Nc1ccc(NC(C)CC)cc1` (configuration not stated), for which the caspase-3 activation is -5.96%.
As to `CNc1ccc(O)cc1`, the caspase-3 activation is -7.58%.
As for `O=C1OC2(c3cc(Br)c(O)c(Br)c3Oc3c2cc(Br)c(O)c3Br)c2c(Cl)c(Cl)c(Cl)c(Cl)c21`, the caspase-3 activation is 0.172%.
On to `Oc1ccc2cc(SSc3ccc4cc(O)ccc4c3)ccc2c1`, for which the caspase-3 activation is 10.2%.
Turning to `c1ccc2c(c1)ccc1cc3c(ccc4ccccc43)cc12`, the caspase-3 activation is -0.556%.
Still for that read-out and setting: as for `C/C=C1\C(=O)C[C@H]2[C@@H]3CCC4=CC(=O)CC[C@]4(C)[C@H]3CC[C@]12C`, the figure is 1.31%; as for `C=C(C)c1ccccc1`, 0.438%.
As to `Cc1ccc(S(=O)(=O)Oc2ccc(N=Nc3ccc(-c4ccc(N=Nc5c(O)ccc6cc(S(=O)(=O)O)cc(S(=O)(=O)O)c56)c(C)c4)cc3C)cc2)cc1`, the caspase-3 activation was -0.915%.

The nature of a further assay: Cellular Toxicity (caspase-3) H-4-II-E (AID 663).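 For caspase-3 activation: cells exposed to compound for 16 hr before readout.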 Note: potency is the fitted concentration of half-maximal effect. To be noted: H-4-II-E rat hepatoma; Potency: caspase-3 activation; caspase-3 activation: at 92.2 µM (top of the series), scaled: DMSO 0%, 100 µM tamoxifen 100%. In outline: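 Caspase 3/7 activation measured in H-4-II-E cells in complete culture medium after 16 hr treatment at 37 °C, using luciferase-coupled substrate readout; AC50 values come from Hill-equation fits of normalized concentration-response data.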
For the compound `Cc1cc(Nc2ccc(O)cc2)ccc1N`, the caspase-3 activation is 20.7%.
As to `CN(C)c1ccc(C2(c3ccc(N(C)C)cc3)OC(=O)c3cc(N(C)C)ccc32)cc1`, the caspase-3 activation is 0.305%.
With `CO[C@H]1/C=C/O[C@@]2(C)Oc3c(C)c(O)c4c(O)c(c5c(c4c3C2=O)NC2(CCN(CC(C)C)CC2)N=5)=NC(=O)/C(C)=C\C=C\[C@H](C)[C@H](O)[C@@H](C)[C@@H](O)[C@@H](C)[C@H](OC(C)=O)[C@@H]1C`, the caspase-3 activation is 2.28%.
Regarding `O=C(OCC(COC(=O)c1ccccc1)(COC(=O)c1ccccc1)COC(=O)c1ccccc1)c1ccccc1`, the caspase-3 activation is -0.12%.
Consider `ClC1=C(Cl)C(Cl)(Cl)C(Cl)=C1Cl`, for which the caspase-3 activation is 4.97%.
Still for that read-out and setting: as for `CC/C(=C(\c1ccccc1)c1ccc(OCCN(C)C)cc1)c1ccc(O)cc1`, the figure is 124% (active); as for `Nc1ccc2cc3ccccc3cc2c1`, -0.822%; as for `c1ccc2c(c1)-c1cccc3c1c-2cc1ccccc13`, 11.1%.
With `O=C=Nc1ccc(Cc2ccc(N=C=O)cc2)cc1`, the caspase-3 activation is 1.23%.
For the compound `O=[N+]([O-])c1cc([N+](=O)[O-])c2ccc(S(=O)(=O)O)cc2c1O`, the caspase-3 activation is 0.036%.
In the case of `Cc1cc(O)c(C(C)(C)C)cc1Sc1cc(C(C)(C)C)c(O)cc1C`, the Potency was 31.6 µM (active).
`CCC(C)Nc1ccc(NC(C)CC)cc1` (configuration not stated): the caspase-3 activation is -5.35%.
For `CNc1ccc(O)cc1`, the caspase-3 activation was -5.23%.
Consider `O=C1OC2(c3cc(Br)c(O)c(Br)c3Oc3c2cc(Br)c(O)c3Br)c2c(Cl)c(Cl)c(Cl)c(Cl)c21`, for which the caspase-3 activation was -0.639%.
Take `Oc1ccc2cc(SSc3ccc4cc(O)ccc4c3)ccc2c1`: the caspase-3 activation was 4.17%.
Regarding `c1ccc2c(c1)ccc1cc3c(ccc4ccccc43)cc12`, the caspase-3 activation is -1.53%.
As to `C/C=C1\C(=O)C[C@H]2[C@@H]3CCC4=CC(=O)CC[C@]4(C)[C@H]3CC[C@]12C`, the caspase-3 activation was 22.9%.
For `C=C(C)c1ccccc1`, the caspase-3 activation was 1.07%.
On to `O=C1OC(O)C(C(Cl)Cl)=C1Cl` (configuration not stated), for which the caspase-3 activation was 24.6%.
Same read-out and setting: the same measure for `Cc1ccc(S(=O)(=O)Oc2ccc(N=Nc3ccc(-c4ccc(N=Nc5c(O)ccc6cc(S(=O)(=O)O)cc(S(=O)(=O)O)c56)c(C)c4)cc3C)cc2)cc1`: -0.204%.

A further assay can be described thus: Cellular Toxicity (caspase-3) NIH 3T3 (AID 666).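 Note: 0% = DMSO basal and 100% = 100 µM tamoxifen stimulation.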 To be noted: NIH 3T3 caspase-3 activation, apoptosis/toxicity; series mostly up to 92.2 µM. An outline of the steps:
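NIH 3T3, 1000 cells/well, 5 hr settle then 16 hr compound at 37°C; Caspase-Glo 3/7, 20 min RT, luminescence. DMSO = basal, 100 uM tamoxifen = 100%. Hill-equation AC50, qHTS.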
Consider `CN(C)c1ccc(C2(c3ccc(N(C)C)cc3)OC(=O)c3cc(N(C)C)ccc32)cc1`, for which the Potency entry was “inactive”.
Turning to `CO[C@H]1/C=C/O[C@@]2(C)Oc3c(C)c(O)c4c(O)c(c5c(c4c3C2=O)NC2(CCN(CC(C)C)CC2)N=5)=NC(=O)/C(C)=C\C=C\[C@H](C)[C@H](O)[C@@H](C)[C@@H](O)[C@@H](C)[C@H](OC(C)=O)[C@@H]1C`, the Potency result was “inactive”.
With `O=C(OCC(COC(=O)c1ccccc1)(COC(=O)c1ccccc1)COC(=O)c1ccccc1)c1ccccc1`, the Potency result is “inactive”.
On to `ClC1=C(Cl)C(Cl)(Cl)C(Cl)=C1Cl`, for which the Potency entry is “inactive”.
As for `CC(=O)Nc1ccc(C(=O)CCl)cc1`, the Potency entry was “inactive”.
On to `CC/C(=C(\c1ccccc1)c1ccc(OCCN(C)C)cc1)c1ccc(O)cc1`, for which the Potency result is “inactive”.
Still for that read-out and setting: the same measure for `Nc1ccc2cc3ccccc3cc2c1`: “inactive”; for `c1ccc2c(c1)-c1cccc3c1c-2cc1ccccc13`: “inactive”.
Regarding `O=C=Nc1ccc(Cc2ccc(N=C=O)cc2)cc1`, the Potency entry is “inactive”.
Consider `O=[N+]([O-])c1cc([N+](=O)[O-])c2ccc(S(=O)(=O)O)cc2c1O`, for which the Potency entry was “inactive”.
On the same count and under the same terms, the same measure for `Cc1cc(O)c(C(C)(C)C)cc1Sc1cc(C(C)(C)C)c(O)cc1C`: “inactive”; for `C=CC(=O)OCCOCCOC(=O)C=C`: “inactive”; for `O=C1OC2(c3cc(Br)c(O)c(Br)c3Oc3c2cc(Br)c(O)c3Br)c2c(Cl)c(Cl)c(Cl)c(Cl)c21`: “inactive”.
With `Oc1ccc2cc(SSc3ccc4cc(O)ccc4c3)ccc2c1`, the Potency result is “inactive”.
Regarding `c1ccc2c(c1)ccc1cc3c(ccc4ccccc43)cc12`, the Potency result is “inactive”.
Turning to `C/C=C1\C(=O)C[C@H]2[C@@H]3CCC4=CC(=O)CC[C@]4(C)[C@H]3CC[C@]12C`, the Potency entry is “inactive”.
The same measure, in the same setting: as for `C=C(C)c1ccccc1`, the entry is “inactive”.
As to `O=C1OC(O)C(C(Cl)Cl)=C1Cl` (configuration not stated), the Potency result is “inactive”.
Still for that read-out and setting: the same measure for `Cc1ccc(S(=O)(=O)Oc2ccc(N=Nc3ccc(-c4ccc(N=Nc5c(O)ccc6cc(S(=O)(=O)O)cc(S(=O)(=O)O)c56)c(C)c4)cc3C)cc2)cc1`: “inactive”.
